According to PubChem BioAssay (NCATS):
Values joined by “and” are separate entries in the source; they are usually repeats but may differ in a detail not shown here. Equal values may be shown once. Results filed as inconclusive are left out. Active and inactive are the calls of the source. The call rests on the fitted dose curve; in most records, active means well fitted curve in the direction sought with a large enough effect; inconclusive means small, poorly fitted or top-dose-only effect, or another doubt; inactive means no such curve, though single readings can be large; an effect the other way counts as inactive or inconclusive.

Experiments:
[1] = target: Cytochrome P450 3A7 (Homo sapiens) (UniProt P24462); assay: Cytochrome P450 family 3 subfamily A member 7 (CYP3A7) small molecule antagonists: luciferase biochemical qHTS assay (AID 1963596); further: on the % scale 0 is the no-effect control and ±100 the full control effect; nearly all actives have a fitted effect of over 40% in size
Outline: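 Recombinant CYP3A7 P450-Glo luminescent assay: enzyme-proluciferin substrate mix preincubated with compound 10 min at room temperature, reaction started with NADPH regeneration system for 1 h. Luciferin detected by luminescence; ketoconazole as positive control.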

[2] = Viability qHTS for spleen associated tyrosine kinase inhibitor (SYKi) naive MV4-11 cells (AID 1963823); further: nearly all actives have a fitted effect of over 40% in size
Outline: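 SYKi-naive MV4-11 AML cells, 500 per well, were exposed to library compounds for 72 hr at 37 C, 5% CO2. Viability was then read by CellTiter-Glo luminescence after 10 min at room temperature.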

[3] = Viability qHTS for spleen associated tyrosine kinase inhibitor (SYKi) drug resistant MV4-11 cells (AID 1963824); further: nearly all actives have a fitted effect of over 35% in size
Outline: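 SYK-inhibitor-resistant MV4-11 AML cells were seeded at 500 per well onto compound and cultured 72 hours (37 °C, 5% CO2). CellTiter-Glo was then added, and after 10 min at room temperature, luminescence gave viability.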

[4] = Cellular viability qHTS for adrenocortical cancer (ACC) cell line SW-13 (AID 1963989); conditions: SW-13 ACC cells viability, CellTiter-Glo, 48 h; activity (max response): active compounds read low;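 further: cells grown in serum-free medium with ITS supplement; on the % scale 0 is the no-effect control and ±100 the full control effect; nearly all actives have a fitted effect of over 65% in size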
Outline: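 IC50 and maximal-response values come from four-parameter logistic fits of titration data. SW-13 cells in serum-free medium received compounds (up to 46 uM final) for 48 h before CellTiter-Glo luminescence.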

[5] = Cellular viability qHTS for adrenocortical cancer (ACC) cell line NCI-H295R (AID 1963990);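 further: 0% = DMSO only wells and -100% = full killing with cytotoxic reference compound; nearly all actives have a fitted effect of over 60% in size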
Outline: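 Adrenocortical carcinoma cells, suspended at 300 000 cells/mL in serum-free DMEM plus ITS, rested overnight before pin transfer of compound. After two days' incubation, ATP-dependent luminescence was recorded and curve-fitted.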

Chain of Cytochrome P450 3A7 (Homo sapiens) (P24462 whole entry, looked up): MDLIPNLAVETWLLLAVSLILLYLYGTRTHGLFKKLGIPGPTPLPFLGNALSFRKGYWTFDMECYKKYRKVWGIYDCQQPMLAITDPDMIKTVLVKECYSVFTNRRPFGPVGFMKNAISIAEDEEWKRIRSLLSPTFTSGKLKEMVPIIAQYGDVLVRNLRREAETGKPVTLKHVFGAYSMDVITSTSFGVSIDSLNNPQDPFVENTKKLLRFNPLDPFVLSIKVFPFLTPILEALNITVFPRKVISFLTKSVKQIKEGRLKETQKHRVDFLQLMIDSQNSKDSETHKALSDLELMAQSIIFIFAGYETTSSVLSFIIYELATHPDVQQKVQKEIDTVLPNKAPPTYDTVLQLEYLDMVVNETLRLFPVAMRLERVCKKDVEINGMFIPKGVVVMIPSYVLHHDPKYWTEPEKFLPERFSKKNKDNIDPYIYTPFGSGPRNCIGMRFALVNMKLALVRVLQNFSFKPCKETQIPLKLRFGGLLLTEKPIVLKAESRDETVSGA

NC[C@H]1O[C@H](O[C@H]2[C@H](O)[C@@H](O[C@H]3O[C@H](CO)[C@@H](O)[C@H](N)[C@H]3O)[C@H](N)C[C@@H]2N)[C@H](N)[C@@H](O)[C@@H]1O
inactive: Potency [1] | Potency [2] | Potency [3] | activity (max response) [4] -3.44% | Potency [5]

O=C(O)c1cc(-c2ccccc2)nc2ccccc12
inactive: Potency [1] | Potency [2] | Potency [3] | activity (max response) [4] 10.7% | Potency [5]

CCCN(CCC)S(=O)(=O)c1ccc(C(=O)O)cc1
inactive: Potency [1] | Potency [2] | Potency [3] | activity (max response) [4] 9.34% | Potency [5]

CC(=O)Oc1ccc(C)cc1
inactive: Potency [1] | Potency [2] | Potency [3] | activity (max response) [4] 6.29% | Potency [5]

Cn1c(=O)c2[nH]cnc2n(C)c1=O
inactive: Potency [1] | Potency [2] | Potency [3] | activity (max response) [4] -5.93% and 14.5% | Potency [5]

O=C(O)CCCCCCCC(=O)O
inactive: Potency [1] | Potency [2] | Potency [3] | activity (max response) [4] 10.6% | Potency [5]

O=S(=O)(O)c1ccc(O)cc1
inactive: Potency [1] | Potency [2] | Potency [3] | activity (max response) [4] 11.9% | Potency [5]
